Compound activity (PubChem BioAssay)
PTPN22 act: increases human PTPN22 phosphatase activity | Q9Y2R2 | recombinant LYP, DiFMUP fluorescence; 0 = plate median, 100 = signal doubled | activation, % at 2 µM | 96,000 compounds, 0.11% hits;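 active = activation at 2 µM above a set limit, the mean plus 5 SD, cut at about 37% in these data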
Target sequence (Q9Y2R2 whole entry, looked up): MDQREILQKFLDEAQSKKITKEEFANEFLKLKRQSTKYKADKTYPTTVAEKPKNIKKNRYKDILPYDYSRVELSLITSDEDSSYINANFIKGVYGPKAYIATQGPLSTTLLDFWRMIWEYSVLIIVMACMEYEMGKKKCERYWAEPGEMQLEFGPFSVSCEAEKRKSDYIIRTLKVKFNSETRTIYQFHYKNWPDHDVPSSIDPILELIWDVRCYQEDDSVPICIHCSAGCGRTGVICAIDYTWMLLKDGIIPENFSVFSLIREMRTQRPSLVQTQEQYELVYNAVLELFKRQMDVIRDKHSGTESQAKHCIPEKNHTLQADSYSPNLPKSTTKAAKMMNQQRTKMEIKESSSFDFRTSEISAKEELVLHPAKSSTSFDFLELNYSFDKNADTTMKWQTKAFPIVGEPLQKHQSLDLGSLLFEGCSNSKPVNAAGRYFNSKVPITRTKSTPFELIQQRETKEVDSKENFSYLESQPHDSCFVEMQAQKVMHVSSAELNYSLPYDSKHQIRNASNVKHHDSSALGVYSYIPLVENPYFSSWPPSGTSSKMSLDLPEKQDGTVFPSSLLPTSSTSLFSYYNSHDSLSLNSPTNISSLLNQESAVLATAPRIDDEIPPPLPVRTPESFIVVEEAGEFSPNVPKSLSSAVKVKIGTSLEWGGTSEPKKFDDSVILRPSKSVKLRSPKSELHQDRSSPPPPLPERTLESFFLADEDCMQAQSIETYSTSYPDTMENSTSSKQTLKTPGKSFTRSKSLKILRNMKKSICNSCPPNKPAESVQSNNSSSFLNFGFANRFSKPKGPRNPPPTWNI
Measles CPE: protection of cells from measles virus | Measles virus-infected cells, CPE protection, absorbance | protection (pct of control), % at 4 µM | 140,000 compounds, 1.5% hits; in the data active = protection mostly above about 24%, no sharp cut-off; inactive = mostly below about 26%
LYP inh 2: inhibitors of human LYP (PTPN22) phosphatase; inhibition, % at 2 µM; 96,000 compounds, 0.21% hits; recombinant LYP catalytic domain, DiFMUP fluorescence; Q9Y2R2; AID 640;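 active = inhibition at 2 µM at or above a set limit, the screen mean plus 3 SD, cut at about 24% in these data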;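 note: 0% = DMSO with enzyme and 100% = enzyme fully blocked by orthovanadate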
Active calls of the source: *; . = no result shown. Hits are enriched below; roughly 1.7% of the tested compounds scored in any of these assays.

SMILES	PTPN22 act	Measles CPE	LYP inh 2
Cc1cc(NO)c(C(C)C)cc1N=O	.	6.2	.
O=C(c1ccco1)n1nc(-c2ccc(Cl)cc2)nc1NCc1ccco1	-1.0	1.7	-3.6
CSc1nnc2c(n1)OC(C)=Nc1ccccc1-2	.	24.5	.
Cc1ccc(-c2nc3cc(C)ccc3o2)cc1	-7.9	56.3*	6.3
Cc1ccccc1NS(=O)(=O)c1ccc(OCC(=O)N2CCCCC2)cc1	-5.3	3.0	2.7
COc1ccc(CCNC(=O)CN2C(=O)C3(OCCCO3)c3ccccc32)cc1OC	.	8.2	.
O=C(N/N=C/c1c[nH]c2ccc(Br)cc12)c1ccncc1	.	28.8*	.
COc1ccccc1N1CCN(Cc2ccsc2)CC1	2.1	18.8	-5.2
COc1cc2nc(C)sc2cc1SC	.	5.0	.
N#Cc1cc2c(nc1SCC(=O)Nc1nccs1)CCCCC2	-5.6	34.3*	2.8
CC1(C)N(O)CC(c2cccs2)=[N+]1[O-]	.	4.7	.
CC(C)(C)c1ccc(C(=O)Nc2ccc(Cl)cc2)cc1	.	7.5	.
CCN(CC)CCN1C(=O)C(=O)/C(=C(/O)c2c(C)[nH]c(C(=O)OC)c2C)C1c1ccco1 (stereo not given)	-6.3	12.2	3.8
Cc1cccc(-n2c(SCC(=O)Nc3ncc(Cl)cc3Cl)nc3ccccc32)c1	.	42.8*	.
N#C/C(=C\c1ccc(-c2ccc(C(=O)O)cc2)o1)C(=O)NCC1CCCO1 (stereo not given)	.	12.9	.
CC1CN(C(=O)CSc2nc(-c3ccccc3)cs2)CC(C)O1 (stereo not given)	-4.8	21.7	2.2
COc1cc2c(cc1OC)CN(C(=O)c1ccccc1C(=O)O)CC2	-2.5	60.2*	1.1
COC(=O)C(NC(=O)c1ccccc1)(Nc1nccs1)C(F)(F)F (stereo not given)	3.3	15.5	-5.7
O=C(Cc1cccs1)N/N=C/C=C/c1ccco1	.	26.6	.
CSCCC1(C(=O)O)NC(c2ccccc2O)C2C(=O)N(C(C)C)C(=O)C21 (stereo not given)	-0.3	15.2	0.3
CCOC(=O)c1oc2ccccc2c1NC(=O)c1ccc(S(=O)(=O)N(C)C)cc1	5.3	4.5	-4.7
Cc1cc(NC(=O)c2ccco2)ncc1NC(=O)Cc1ccccc1	.	30.9*	.
COC(=O)CSc1nnc(Cc2cc(=O)[nH]c(=O)[nH]2)n1-c1cccc(OC)c1	5.0	23.5	-3.9
Cc1ccc(CNC(=O)CCCn2c(=O)c3ccccc3n(CC(=O)NC3CCCC3)c2=O)cc1	.	4.0	.
CCOC(=O)CNc1ncc([N+](=O)[O-])cc1C#N	.	9.6	.
SMILES	PTPN22 act	Measles CPE	LYP inh 2
CNCc1ccccc1Sc1cccc(O)c1	.	19.0	.
CCOCCn1c(COc2ccc(C)cc2)nc2ccccc21	.	29.0*	.
CCOc1ccccc1Oc1c(C)oc2cc(OC(=O)N3CCOCC3)ccc2c1=O	-4.9	7.9	2.7
CCNC(=S)NNC(=O)c1cccn(Cc2ccc(Cl)cc2)c1=O	-41.0	6.1	42.4*
COc1cccc(-n2c(Cc3cc(=O)[nH]c(=O)[nH]3)nnc2SCC(=O)NC2CCCC2)c1	-2.4	49.6*	0.9
CCn1ncc(Br)c1C(=O)Nc1ccccc1C(=O)OC	-7.0	.	4.6
C=CCN1C(=O)C(CC(=O)Nc2ccc(C)cc2)SC1=Nc1c(C)n(C)n(-c2ccccc2)c1=O (stereo not given)	-0.2	4.9	-0.5
COc1ccc(C/C(C)=N/NC(=S)Nc2ccc(C)c(C)c2)cc1	.	19.7*	.
Cc1cc(C)n2nc(SCC(=O)N/N=C/c3ccccn3)nc2n1	.	14.0	.
O=C1C2C3C=CC(C3)C2C(=O)N1Cc1ccc(CN2C(=O)C3C4C=CC(C4)C3C2=O)cc1 (stereo not given)	-2.1	37.7*	3.0
COc1cccc(NC(=O)CN(Cc2ccccc2)S(C)(=O)=O)c1	.	4.5	.
COc1ccc(NC(=O)Cc2ccccc2)cc1	-5.4	5.6	5.3
O=C(Cn1nnc(-c2cccc(C(F)(F)F)c2)n1)N1CCOCC1	.	5.2	.
Cn1c(SCC(=O)NCc2ccco2)nc2ccccc2c1=O	-1.9	42.9	-0.5
CC(=O)c1ccc2c(c1)C1C=CCC1C(c1ccc(S(=O)(=O)N3CCOCC3)cc1)N2 (stereo not given)	.	89.8*	.
CCN(CC)S(=O)(=O)c1ccc(-n2cnnn2)c(C)c1	4.6	48.4*	-2.4
CCc1cccc(NC(=O)Cn2cccc2)c1	-8.8	50.5*	7.5
Cc1cc(Cl)ccc1OCC(=O)NCc1ccncc1	5.3	47.9*	-8.2
O=C(CSc1nc2ccccc2c2nc3ccccc3n12)NCc1ccco1	-25.2	21.6	29.7*
Cc1ccccc1C(=O)Nc1ccc(Br)c(C)n1	-10.8	13.7	14.1
CC(=O)C1=C(O)C(=O)N(Cc2ccco2)C1c1ccccc1 (stereo not given)	.	33.5*	.
COc1ccc(CCNC(=O)CN2CCC(C)CC2)cc1OC	0.1	31.7*	-1.5
O=C1COc2ccc(C(=O)c3ccccc3C(=O)NCc3ccccc3)cc2N1	-2.1	22.0*	1.4
CCCC1Nc2ccc(C(=O)O)cc2C2C=CCC12 (stereo not given)	.	12.1	.
O=C(CNc1ccccc1)N/N=C/c1cn(-c2ccccc2)nc1-c1ccccc1	.	12.9	.
SMILES	PTPN22 act	Measles CPE	LYP inh 2
O=C(NCc1ccco1)C(c1ccccc1)N(Cc1ccccc1)C(=O)Cn1nnc2ccccc21 (stereo not given)	7.2	40.9*	-8.3
CCc1cccc(C)c1NC(=O)CSc1nc2ccccc2n1CC(=O)N(C)C	.	1.6	.
CCCC(c1nnnn1Cc1ccco1)N1CCN(C(=O)c2ccco2)CC1 (stereo not given)	-13.7	44.0*	13.9
Cc1cccc(Cl)c1OCCCCn1ccnc1	5.0	10.1	-6.4
Cc1ccc(NC(=O)CN(c2ccc(Cl)cc2)S(=O)(=O)c2cc([N+](=O)[O-])ccc2Cl)cc1	.	5.5	.
O=C(NCCN1CCOCC1)c1ccc(-c2ccccc2)cc1	-3.0	25.4	2.3
COc1cc(NC(=S)NCCC(c2ccccc2)c2ccccc2)c(OC)cc1Cl	.	38.0*	.
CC(C)CC(c1nnnn1C1CCCC1)N1CCN(c2ccccc2F)CC1 (stereo not given)	-6.1	41.7*	9.2
O=C(COC(=O)c1cc(S(=O)(=O)N2CCOCC2)cs1)c1ccccc1	2.8	51.0*	1.4
Cc1cc(C(=O)NCc2cccnc2)cs1	4.4	4.3	-9.1
O=C(CSCc1ccc(F)cc1)N1CCN(c2ccc(F)cc2)CC1	-3.2	7.7	5.2
c1ccc(OCCCc2nc(-c3cccnc3)no2)cc1	7.5	3.4	-8.3
COc1ccc(CCNC(=O)CN2CCC(C(N)=O)CC2)cc1	-2.2	29.4	0.9
c1ccc(-n2nnnc2CN2CCOCC2)cc1	.	4.7	.
CCCCCCCCNc1ncnc2ccccc12	-6.0	40.2	8.3
C=CCn1c(-c2cccn(Cc3ccc(Cl)cc3Cl)c2=O)n[nH]c1=S	-8.3	29.2	10.4
COc1ccc(/C=C(\C#N)C(=O)N2CCOCC2)cc1Br	11.8	13.1	-6.2
CCCn1c(SCC(=O)N2CCN(S(=O)(=O)c3ccc(Cl)cc3)CC2)n[nH]c1=O	-1.2	9.4	-1.4
Cc1ccc(N2C(=O)C(c3c(C)[nH]n(-c4ccccc4)c3=O)(C(F)(F)F)C3=C2CC(C)(C)CC3=O)cc1 (stereo not given)	-5.0	14.8	5.6
O=C(CC1N=C2c3ccccc3N=C(SCc3ccc(F)cc3)N2C1=O)NCc1ccco1 (stereo not given)	-13.5	5.0	18.7
